1 compound from PubChem BioAssay (NCATS) can be followed below.

Inconclusive results are not listed. Calls of active or inactive are those of the source. Unless noted, calls follow the shape of the dose curve; as a rule, active = well fitted curve in the direction sought with a large enough effect; inconclusive = small, poorly fitted or top-dose-only effect, or another doubt; inactive = no such curve, though single readings can be large; an effect the other way counts as inactive or inconclusive.

Assay [1] deals with Glucocorticoid receptor (Homo sapiens) (UniProt P04150). In words: qHTS assay for small molecule antagonists of glucocorticoid receptor signaling (AID 588533; active = well fitted inhibition curve with a large enough effect in the signal ratio, with a control signal flat, not every such curve was filed as active; the % refers to the signal ratio;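 also: cells stimulated with 2 nM dexamethasone as agonist; % is scaled to controls: 0 for no effect and ±100 for the full control effect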). Put shortly: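 Antagonist-mode qHTS: compound titrations added to GRE-bla HeLa cells, then dexamethasone 2 nM final; 18 h, 37 C. CCF4 FRET fluorescence normalized to dexamethasone and DMSO; IC50 from Hill fit.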
For assay [2], the target named is Peroxisome proliferator-activated receptor gamma (Homo sapiens) (UniProt P37231). In words: qHTS assay for small molecule agonists of peroxisome proliferator-activated receptor gamma signaling (AID 588536; active = well fitted curve in the direction sought with a large enough effect in the signal ratio, with a control signal flat, not every such curve was filed as active; the % refers to the signal ratio;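 also: 0% = DMSO basal wells and 100% = rosiglitazone at 2 µM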). Put shortly: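 GeneBLAzer PPAR-gamma-UAS-bla HEK293 cells in 1% charcoal/dextran-treated FBS medium were treated 16 h at 37 C with compounds. Beta-lactamase activity was read by CCF4 ratio (460/530 nm). Response was normalized to 2 uM rosiglitazone (100%) and DMSO, then Hill-fitted for EC50 and efficacy.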

Assay [3] can be described thus: qHTS assay for small molecule agonists of retinoid X receptor alpha signaling (AID 588544; calls by dose curve;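 as to activation: 0% = DMSO basal wells and 100% = reference agonist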). Conditions: HEK293T RXRa-UAS-bla, beta-lactamase reporter, 18 h; 530 nm emission.
Assay [4] concerns the target Retinoic acid receptor RXR-alpha (Homo sapiens) (UniProt P19793). The assay is described as above.
Assay [5] has as its target Thyroid hormone receptor beta (Homo sapiens) (UniProt P10828). In words: qHTS assay for small molecule agonists of thyroid hormone receptor beta signaling (AID 588545; calls by dose curve;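 also: 0% = DMSO only and 100% = 10 nM T3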). Put shortly: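 TR-UAS-bla GripTite HEK 293 cells (2500/well, medium with 2% charcoal/dextran FBS) were treated in agonist mode for 18 h at 37 C, titrated. Beta-lactamase was read by CCF4 ratio after 2 h; normalized to 10 nM T3 (100%) and DMSO, Hill-fitted for EC50 and efficacy.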

Assay [6] shares this target. In words: qHTS assay for small molecule antagonists of thyroid hormone receptor beta signaling (AID 588547; active = well fitted inhibition curve with a large enough effect in the signal ratio, with a control signal flat, not every such curve was filed as active; the % refers to the signal ratio;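 also: cells stimulated with 0.4 nM T3 agonist during compound exposure; series mostly up to about 77 µM; % is scaled to controls: 0 for no effect and ±100 for the full control effect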). Conditions: TR-UAS-bla HEK293, beta-lactamase ratio, antagonist mode, 18 h. Put shortly:
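TR-UAS-bla GripTite HEK293 cells in 2% charcoal/dextran FBS medium; compounds 0.59 nM to 92 uM with T3 at 0.4nM final, 18 h at 37 C. Beta-lactamase read by CCF4 fluorescence (460/530 nm); Hill fits gave IC50 and efficacy.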

Assay [7] deals with Voltage-gated inwardly rectifying potassium channel KCNH2 (Homo sapiens) (UniProt Q12809). In words: qHTS Assay for Small Molecule Inhibitors of the Human hERG Channel Activity (AID 588834).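 Also: top concentration of the series differs between compounds; % is scaled to controls: 0 for no effect and ±100 for the full control effect; lower thallium flux fluorescence means stronger hERG block; nearly all actives have a fitted effect of over 50% in size.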 The gist of the method: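 Measured: FluxOR fluorescence after thallium stimulation in U2OS cells transduced with hERG by baculovirus. Compounds pre-incubated around 10 min; medium Opti-MEM with 2% FCS. AC50 from Hill equation.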

For assay [8], the target named is Luciferin 4-monooxygenase (Photinus pyralis) (UniProt P08659). In words: Biochemical firefly luciferase enzyme assay for NPC (AID 624030).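 Also: purified P. pyralis luciferase at 10 nM with luciferin and ATP substrate; series mostly up to about 59 µM; 0% = DMSO and -100% = full luciferase inhibition by PTC124 control; nearly all actives have a fitted effect of over 70% in size.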 Put shortly: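 Purified P. pyralis luciferase at 10 nM in 50 mM Tris Acetate (final), luminescence read within 5 minutes of enzyme addition to compounds. Activity normalised to PTC124 versus DMSO; concentration-response curves classed by r2, magnitude and activity.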

A short description of assay [9]: S16 Schwann cell viability assay (CellTiter-Glo assay) (AID 624031).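 Also: native untransfected S16 rat Schwann cells; series mostly up to about 58 µM; plate controls were DMSO-treated cells for no effect and cell-free wells for full effect; nearly all actives have a fitted effect of over 70% in size.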 The gist of the method:
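Following overnight culture in 10% FBS DMEM, parental S16 rat Schwann cells are dosed for 24 h at 37 °C. Viability is read as CellTiter-Glo luminescence and expressed as % activity relative to DMSO (0%) and no-cell wells.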

Assay [10] in a line: S16 Schwann cell PMP22 intronic element beta-lactamase assay (AID 624044; calls by dose curve;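 also: 0% = DMSO and -100% = potassium clavulanate positive control; nearly all actives have a fitted effect of over 15% in size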). The gist of the method:
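Rat S16 Schwann cells with beta-Lac driven by a PMP22 intronic element, compound-treated 24 h at 37 °C. LiveBLAzer FRET B/G read: 460 nm normalized to potassium clavulanate vs DMSO; 535 nm FRET as viability; concentration-effect curves classified.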

Assay [11] can be described thus: qHTS assay for small molecule activators of the p53 signaling pathway (AID 651743; active = well fitted activation curve with a large enough effect in the signal ratio, not every such curve was filed as active; the % refers to the signal ratio; also: series mostly up to about 92 µM; % of control where 0% means no effect). The conditions noted are these: HCT-116 p53RE-bla, beta-lactamase FRET ratio, 16 h; activation: stronger effect = higher value. The gist of the method:
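p53RE-bla HCT-116 cells carrying a beta-lactamase reporter under p53 response elements were exposed to compounds for 16 hours at 37 C. Reporter activity read as fluorescence after 2 hours at room temperature with LiveBLAzer B/G FRET substrate.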

Assay [12] is described as follows: qHTS assay for small molecule activators of the nuclear factor-kappa B (NF-kB) signaling pathway (AID 651749; active = well fitted activation curve with a large enough effect in the signal ratio; the % refers to the signal ratio; also: series mostly up to about 77 µM; % of control where 0% means no effect). Conditions: NF-kB-bla ME-180 cells, beta-lactamase FRET ratio, 16 h; stronger effect = higher value. The gist of the method: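 NF-kB-bla ME-180 cells carrying a beta-lactamase reporter under an NF-kB response element, 2,000 cells/well, exposed to compound for 16 hr at 37C; FRET-based beta-lactamase fluorescence read-out of pathway activation.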

The nature of assay [13]: qHTS assay for small molecule disruptors of the mitochondrial membrane potential - 1 hr assay (AID 651754; calls by dose curve; also: % is scaled to controls: 0 for no effect and ±100 for the full control effect; nearly all actives have a fitted effect of over 35% in size). The gist of the method: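 HepG2 cells, attached overnight, were exposed to compound for 1 hr at 37C, then stained 30 min with a potentiometric dye. Ratio of red aggregate (590nm) to green monomer (535nm) fluorescence reports membrane potential; collapse shifts signal toward green.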

Assay [14] can be described thus: qHTS assay for small molecule disruptors of the mitochondrial membrane potential - 5 hr assay (AID 651755; calls by dose curve; also: % is scaled to controls: 0 for no effect and ±100 for the full control effect; nearly all actives have a fitted effect of over 40% in size). The gist of the method: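 HepG2 cells (2,000/well), attached overnight, exposed to compound 5 hr at 37C, then Mito-MPS dye 30 min. Fluorescence read for monomers (490/535 nm) and aggregates (540/590 nm).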
The target in assay [15] is Tumor necrosis factor (Homo sapiens) (UniProt P01375). In words: qHTS assay to identify small molecules that stimulate Tumor Necrosis Factor-alpha (TNF-alpha) secretion (AID 651757; active = well fitted curve in the direction sought with a large enough effect in the signal ratio; the % refers to the signal ratio; also: potency is read from the fitted curve at half-maximal effect). The gist of the method: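 THP-1 cells (3000/well) exposed to compounds 17 hrs at 37 C. Secreted TNF-alpha detected by HTRF with cryptate- and XL665-labeled anti-TNF-alpha antibodies after 3 hr at room temperature.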

The nature of assay [16]: qHTS assay for environmental chemicals that activate the Aryl hydrocarbon Receptor (AhR) signaling pathway (AID 651777). Also: % of control where 0% means no effect; nearly all actives have a fitted effect of over 15% in size. Conditions: 1A2-DRE human hepatoma cells, luciferase, 24 h; activation: stronger effect = higher value. Put shortly: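 Concentration–response screening used 1,200 1A2-DRE cells per well, 24 hr compound exposure (37 C, 5% CO2), and One-Glo luminescence as the AhR-driven CYP1A2 reporter signal.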

Assay [17] addresses Peroxisome proliferator-activated receptor alpha (Homo sapiens) (UniProt Q07869). In words: qHTS assay for small molecule agonists of the peroxisome proliferator-activated receptor alpha (PPARalpha) signaling pathway (AID 651778). Also: % of control where 0% means no effect. The conditions noted are these: PathHunter PPARalpha complementation, chemiluminescence, 6 h; stronger effect = higher value. Put shortly: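 Enzyme-fragment complementation assay in which ligand-bound PPARalpha translocates and forms an active enzyme that generates chemiluminescence. Cells were plated overnight, exposed to compound for 6 hr at 37 C, and then given detection reagent for 60 min at room temperature.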

Assay [18] is described as follows: qHTS assay for small molecule agonists of the antioxidant response element (ARE) signaling pathway measured by Nrf2-dependant transcriptional activity (AID 720636; active = well fitted curve in the direction sought with a large enough effect in the repeat runs; an effect the other way counts as inactive or inconclusive; also: % of control where 0% means no effect). Put shortly:
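Attachment 6 hr at 37 C, then compound versus DMSO vehicle for 16 hr in ARE-luc HepG2 cells (1% dialyzed FBS); luminescence recorded 30 min after ONE-Glo addition at room temperature.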

A short description of assay [19]: qHTS assay for small molecule antagonists of the retinoid-related orphan receptor gamma (ROR-gamma) signaling pathway - cell viability counter screen (AID 720652; active = well fitted curve in the direction sought with a large enough effect in the repeat runs; an effect the other way counts as inactive or inconclusive;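 also: CHO reporter cells with doxycycline-induced ROR-gamma expression; series mostly up to about 92 µM; compound exposure lasted 16 hr before ATP read; % is scaled to controls: 0 for no effect and ±100 for the full control effect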). The gist of the method:
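CHO cells carrying TET-inducible ROR and RORE-luciferase reporter, plated 5 hr, then dosed with compound plus doxycycline. After 16 hr at 37 C, viability read as intracellular ATP by CellTiter-Glo luminescence.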

A short description of assay [20]: qHTS assay for small molecule agonists of the antioxidant response element (ARE) signaling pathway measured by Nrf2-dependant transcriptional activity - cell viability counter screen (AID 720653; active = well fitted curve in the direction sought with a large enough effect in the repeat runs; an effect the other way counts as inactive or inconclusive; also: % is scaled to controls: 0 for no effect and ±100 for the full control effect). The conditions noted are these: ARE-bla HepG2 viability, CellTiter-Glo ATP luminescence, 16 h; stronger effect = lower value. Put shortly: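 ARE-bla HepG2 cells treated with compounds for 16 h at 37C; this counter screen measures viability as intracellular ATP by CellTiter-Glo luminescence after 30 min at room temperature.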

A short description of assay [21]: qHTS assay for cell viability of HEK293 cells (AID 743288). Also: % is scaled to controls: 0 for no effect and ±100 for the full control effect; nearly all actives have a fitted effect of over 50% in size. Conditions: ATP luminescence (CellTiter-Glo), 18 h, stronger effect = lower value. Put shortly: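 The Tox21 protocol used parental HEK293 cells treated for 18 h at 37 C with compounds delivered by pintool; ATP-coupled luminescence after 30 min at room temperature gave viability.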
A short description of assay [22]: qHTS assay for cell viability of the p53RE-bla HCT-116 cell line (AID 743292). Also: % is scaled to controls: 0 for no effect and ±100 for the full control effect; nearly all actives have a fitted effect of over 55% in size. The gist of the method:
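Compound-exposed HCT-116 (p53RE-bla) cells, 4,000 per well, were kept 16 h at 37 C following a 5 h preincubation. Cell number was estimated from total ATP by CellTiter-Glo luminescence read after 30 min at room temperature.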

Assay [23] in a line: qHTS to identify inhibitors of the type 1 interferon - major histocompatibility complex class I in skeletal muscle: primary screen against the NCATS Mechanism Interrogation Plate v5.0 (MIPE) Libary (AID 1347411).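 Also: plate controls were vehicle for no effect and reference inhibitor for full effect; nearly all actives have a fitted effect of over 65% in size.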 The gist of the method: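 Immortalized human myoblasts (C25cl48) with HiBit knocked into endogenous HLA-B*08:01 were stimulated with 4 ng/ml IFN-beta and given compounds in 11-point 1:3 titration from 46 uM. After 24 h at 37 C, lytic HiBiT luminescence was read.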

Thyroid hormone receptor beta (Homo sapiens), sequence (P10828 whole entry, looked up): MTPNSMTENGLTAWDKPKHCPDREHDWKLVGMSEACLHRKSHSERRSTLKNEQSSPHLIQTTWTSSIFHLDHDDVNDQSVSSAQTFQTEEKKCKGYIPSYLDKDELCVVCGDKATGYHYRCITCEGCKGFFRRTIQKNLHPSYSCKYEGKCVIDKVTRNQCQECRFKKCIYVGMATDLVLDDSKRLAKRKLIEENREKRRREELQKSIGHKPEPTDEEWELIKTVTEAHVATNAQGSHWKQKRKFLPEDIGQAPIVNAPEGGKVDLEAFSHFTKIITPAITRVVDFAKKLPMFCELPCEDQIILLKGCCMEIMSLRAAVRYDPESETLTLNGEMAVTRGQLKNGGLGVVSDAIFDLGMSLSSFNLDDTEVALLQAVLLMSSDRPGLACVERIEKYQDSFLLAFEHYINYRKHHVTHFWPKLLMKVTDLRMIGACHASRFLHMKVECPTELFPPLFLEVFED
Luciferin 4-monooxygenase (Photinus pyralis), sequence (P08659 whole entry, looked up): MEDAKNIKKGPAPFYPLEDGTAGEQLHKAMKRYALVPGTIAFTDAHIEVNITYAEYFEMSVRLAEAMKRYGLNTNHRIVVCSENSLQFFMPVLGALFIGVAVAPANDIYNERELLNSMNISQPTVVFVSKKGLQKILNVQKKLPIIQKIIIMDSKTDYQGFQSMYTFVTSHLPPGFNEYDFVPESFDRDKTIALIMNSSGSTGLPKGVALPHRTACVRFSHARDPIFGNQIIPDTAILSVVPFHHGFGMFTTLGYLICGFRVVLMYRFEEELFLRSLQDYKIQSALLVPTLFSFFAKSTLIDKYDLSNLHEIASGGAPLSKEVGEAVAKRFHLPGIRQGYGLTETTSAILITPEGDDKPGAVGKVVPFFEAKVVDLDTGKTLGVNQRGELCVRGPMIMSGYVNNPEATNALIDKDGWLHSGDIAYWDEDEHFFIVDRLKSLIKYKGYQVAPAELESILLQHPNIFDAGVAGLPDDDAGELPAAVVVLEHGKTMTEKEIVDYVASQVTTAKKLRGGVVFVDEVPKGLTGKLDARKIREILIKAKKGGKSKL
Tumor necrosis factor (Homo sapiens), sequence (P01375 whole entry, looked up): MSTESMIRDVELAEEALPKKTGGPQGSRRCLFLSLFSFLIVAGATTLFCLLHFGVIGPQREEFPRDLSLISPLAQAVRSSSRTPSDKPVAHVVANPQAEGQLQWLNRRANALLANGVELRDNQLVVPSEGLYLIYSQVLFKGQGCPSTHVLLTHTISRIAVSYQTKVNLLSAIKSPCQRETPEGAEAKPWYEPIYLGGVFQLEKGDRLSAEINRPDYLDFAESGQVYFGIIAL
Peroxisome proliferator-activated receptor alpha (Homo sapiens), sequence (Q07869 whole entry, looked up, the tested form may be a part): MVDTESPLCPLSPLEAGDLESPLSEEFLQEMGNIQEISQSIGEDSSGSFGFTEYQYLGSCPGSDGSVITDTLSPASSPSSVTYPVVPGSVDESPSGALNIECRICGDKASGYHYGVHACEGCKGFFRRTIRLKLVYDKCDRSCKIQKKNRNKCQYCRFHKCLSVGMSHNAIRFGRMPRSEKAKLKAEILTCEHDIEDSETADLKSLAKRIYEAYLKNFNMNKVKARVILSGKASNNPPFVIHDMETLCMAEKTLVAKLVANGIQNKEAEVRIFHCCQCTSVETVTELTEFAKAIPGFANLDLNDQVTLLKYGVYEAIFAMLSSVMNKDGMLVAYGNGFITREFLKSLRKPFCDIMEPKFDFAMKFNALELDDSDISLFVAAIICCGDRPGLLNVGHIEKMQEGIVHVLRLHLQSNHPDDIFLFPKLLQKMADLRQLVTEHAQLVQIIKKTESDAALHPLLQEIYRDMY
Voltage-gated inwardly rectifying potassium channel KCNH2 (Homo sapiens), sequence (Q12809 whole entry, looked up): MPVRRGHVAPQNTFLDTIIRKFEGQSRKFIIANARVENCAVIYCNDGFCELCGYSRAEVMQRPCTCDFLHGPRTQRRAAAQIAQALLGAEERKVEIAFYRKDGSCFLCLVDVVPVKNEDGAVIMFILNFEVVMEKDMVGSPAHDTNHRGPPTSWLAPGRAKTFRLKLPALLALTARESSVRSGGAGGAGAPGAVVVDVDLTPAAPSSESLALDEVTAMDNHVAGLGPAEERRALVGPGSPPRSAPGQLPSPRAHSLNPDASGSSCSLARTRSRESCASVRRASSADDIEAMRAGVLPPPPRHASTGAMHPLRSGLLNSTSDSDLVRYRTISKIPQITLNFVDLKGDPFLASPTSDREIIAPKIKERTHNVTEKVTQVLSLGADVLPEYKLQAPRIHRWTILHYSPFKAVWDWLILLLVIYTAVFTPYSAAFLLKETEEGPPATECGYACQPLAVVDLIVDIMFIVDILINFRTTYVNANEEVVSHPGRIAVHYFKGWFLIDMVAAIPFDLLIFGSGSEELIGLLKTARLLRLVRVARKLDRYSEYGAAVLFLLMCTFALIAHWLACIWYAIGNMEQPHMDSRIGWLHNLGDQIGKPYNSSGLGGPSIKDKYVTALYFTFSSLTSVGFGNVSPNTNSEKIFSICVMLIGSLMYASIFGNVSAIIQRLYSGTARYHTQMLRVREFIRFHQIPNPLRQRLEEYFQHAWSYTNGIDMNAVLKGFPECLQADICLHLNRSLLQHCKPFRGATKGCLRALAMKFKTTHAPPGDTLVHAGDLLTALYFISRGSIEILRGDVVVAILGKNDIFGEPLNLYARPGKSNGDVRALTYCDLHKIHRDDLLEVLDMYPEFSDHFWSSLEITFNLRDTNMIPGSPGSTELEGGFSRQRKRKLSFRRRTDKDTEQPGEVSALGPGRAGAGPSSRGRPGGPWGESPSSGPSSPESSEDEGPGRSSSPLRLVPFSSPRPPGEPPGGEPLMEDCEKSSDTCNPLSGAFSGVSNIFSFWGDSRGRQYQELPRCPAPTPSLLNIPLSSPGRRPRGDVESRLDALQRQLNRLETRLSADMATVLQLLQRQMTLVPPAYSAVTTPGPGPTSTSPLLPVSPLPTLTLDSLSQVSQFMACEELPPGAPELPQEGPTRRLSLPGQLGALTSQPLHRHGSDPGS
Glucocorticoid receptor (Homo sapiens), sequence (P04150 whole entry, looked up): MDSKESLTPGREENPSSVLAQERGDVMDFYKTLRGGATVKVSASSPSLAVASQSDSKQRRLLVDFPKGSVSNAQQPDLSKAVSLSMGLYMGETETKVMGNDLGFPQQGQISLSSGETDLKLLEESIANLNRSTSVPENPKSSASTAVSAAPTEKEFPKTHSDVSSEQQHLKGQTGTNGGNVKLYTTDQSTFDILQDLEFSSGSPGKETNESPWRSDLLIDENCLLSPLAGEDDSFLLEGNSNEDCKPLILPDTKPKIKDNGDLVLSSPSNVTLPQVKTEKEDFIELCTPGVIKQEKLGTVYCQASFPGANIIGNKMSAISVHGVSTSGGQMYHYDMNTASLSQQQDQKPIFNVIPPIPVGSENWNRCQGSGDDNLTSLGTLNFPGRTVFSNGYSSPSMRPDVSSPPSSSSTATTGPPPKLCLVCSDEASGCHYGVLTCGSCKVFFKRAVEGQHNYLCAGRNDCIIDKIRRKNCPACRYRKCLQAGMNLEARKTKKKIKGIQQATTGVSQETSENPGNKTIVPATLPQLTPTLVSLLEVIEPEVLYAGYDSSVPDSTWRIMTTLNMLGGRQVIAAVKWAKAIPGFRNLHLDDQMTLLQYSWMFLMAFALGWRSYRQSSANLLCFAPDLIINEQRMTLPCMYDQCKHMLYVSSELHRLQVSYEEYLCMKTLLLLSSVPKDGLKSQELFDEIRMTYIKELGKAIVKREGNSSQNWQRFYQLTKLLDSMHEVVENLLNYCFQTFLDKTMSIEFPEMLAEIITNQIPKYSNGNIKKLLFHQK
Retinoic acid receptor RXR-alpha (Homo sapiens), sequence (P19793 whole entry, looked up): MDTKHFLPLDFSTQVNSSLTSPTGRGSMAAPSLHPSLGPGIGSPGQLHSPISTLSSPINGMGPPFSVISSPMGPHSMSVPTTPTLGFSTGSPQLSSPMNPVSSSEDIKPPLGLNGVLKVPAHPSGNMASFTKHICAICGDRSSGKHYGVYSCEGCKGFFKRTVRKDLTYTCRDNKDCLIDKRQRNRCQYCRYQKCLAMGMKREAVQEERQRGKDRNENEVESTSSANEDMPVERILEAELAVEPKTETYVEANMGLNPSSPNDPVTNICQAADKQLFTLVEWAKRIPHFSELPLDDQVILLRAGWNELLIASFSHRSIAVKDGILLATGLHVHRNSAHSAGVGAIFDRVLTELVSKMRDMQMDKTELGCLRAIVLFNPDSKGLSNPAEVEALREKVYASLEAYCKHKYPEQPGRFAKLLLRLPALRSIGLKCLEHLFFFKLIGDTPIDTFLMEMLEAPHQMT
Peroxisome proliferator-activated receptor gamma (Homo sapiens), sequence (P37231 whole entry, looked up): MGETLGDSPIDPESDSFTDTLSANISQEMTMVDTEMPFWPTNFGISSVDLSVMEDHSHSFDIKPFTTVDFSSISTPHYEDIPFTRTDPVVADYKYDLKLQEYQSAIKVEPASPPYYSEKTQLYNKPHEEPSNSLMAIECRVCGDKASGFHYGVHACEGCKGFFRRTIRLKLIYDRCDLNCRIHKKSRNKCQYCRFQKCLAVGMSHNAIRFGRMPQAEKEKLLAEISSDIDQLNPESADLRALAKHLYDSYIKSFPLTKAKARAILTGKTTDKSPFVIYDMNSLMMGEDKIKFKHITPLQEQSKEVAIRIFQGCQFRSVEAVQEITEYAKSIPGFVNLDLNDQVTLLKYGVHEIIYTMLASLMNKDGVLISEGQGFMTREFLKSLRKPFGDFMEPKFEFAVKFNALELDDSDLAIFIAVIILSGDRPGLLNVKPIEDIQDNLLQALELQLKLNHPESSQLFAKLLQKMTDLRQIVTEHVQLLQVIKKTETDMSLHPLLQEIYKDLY

In the case of `C[C@@H]1[C@H](O)[C@@H](C)/C=C/C=C/C=C/C=C/C=C/C=C/C=C/[C@H](O[C@@H]2O[C@H](C)[C@@H](O)[C@H](N)[C@@H]2O)C[C@@H]2O[C@](O)(C[C@@H](O)C[C@@H](O)[C@H](O)CC[C@@H](O)C[C@@H](O)CC(=O)O[C@H]1C)C[C@H](O)[C@H]2C(=O)O`, the Potency entry in assay [1], in assay [7], in assay [8], in [13], in assay [14] and in assay [22] was “inactive” throughout. For the same compound, the Potency result in assay [23] was “inactive”. Further, the call in assay [2], in assay [4], in [5], in [9], in assay [10] and in assay [18] was inactive. Also, in assay [19], the outcome was inactive. Further, the max response in assay [3] was 19.3%; in assay [17], 6.84% (inactive); in assay [20], -15.2% (inactive); in assay [21] it was -1.04% (inactive). Besides, the activity change % (negative = inhibition) in assay [6] is 2.02% (inactive). Further, the activation is 0.804% (inactive) in [11], -0.187% (inactive) in [12] and 0.282% (inactive) in [16]. In assay [15], the Potency was 42.2 µM (active).
